# From PubChem BioAssay
# Active and inactive are the calls of the source.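 The calls were made as follows, unless noted: active = NADPH fluorescence slope more negative than the mean of all samples by about 3 SD, 99.7% confidence; inactive = the rest.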
# Assays:
# [1] = inhibitors of TNFa-induced NFkB p65 translocation, primary screen, imaging, HUVEC, MLSMR starter and 10KST1 sets (AID 438;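 active = inhibition above 20% together with a positive visual image hit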;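 also: compound added about 3h40 before a 20 min TNFalpha stimulation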;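 as to inhibition: signal is the nuclear over cytoplasmic p65 intensity ratio per well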); conditions: HUVEC TNFa-induced p65 nuclear translocation; cell count: measured here: nuclei count (cytotoxicity indicator), at 2.08 µM; inhibition: at 2 µM, stronger effect = higher value, 0% TNFa-plus-vehicle, 100% no-TNFa wells
# [2] = reduction of polyQ htt aggregates in cells – imaging, exon1htt(103Q)mCFP cells, high-content imaging, primary screen (AID 483;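 active = visual image review flags a hit and inhibition of aggregation exceeds 20%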;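 also: compound exposure lasted 3 days before fixation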;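 as to nuclei count: percent of the per-plate median nuclei count of sample wells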); conditions: exon1htt(103Q)mCFP cell line, aggregate imaging, at 2 µM; inhibition of aggregation: stronger effect = higher value; nuclei count: measured here: cell count, toxicity
# [3] = endothelial E-selectin expression blockers – imaging, HUVEC, immunofluorescence, MLSMR starter and 10KST1 sets, primary screen (AID 487;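 active = visually confirmed hit in the image check and inhibition above 20%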;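 as to inhibition: signal is fraction of cell area covered by stained E-selectin grains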;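 as to nuclei count: 100% = median nuclei count of all wells on the same plate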); conditions: HUVEC TNFalpha-induced E-selectin immunofluorescence imaging, at 2 µM; inhibition: stronger effect = higher value; nuclei count: measured here: cell number, toxicity
# [4] = target: Voltage-gated potassium channel subunit beta-2 (Rattus norvegicus) (UniProt P62483); assay: inhibitors of rat Kvbeta2 reductase activity – biochemical, NADPH fluorescence, primary screen (AID 622;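 active = fluorescence slope higher than the sample average by over 3 SD, cut at about -0.22 in these data, passing the limit was not always enough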;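 also: slope of raw intensity against log time taken from 70 to 1610 s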); conditions: recombinant KvBeta, 4-cyanobenzaldehyde reduction, at 10 µM, stronger effect = higher value
# Voltage-gated potassium channel subunit beta-2 (Rattus norvegicus), sequence (P62483 whole entry, looked up): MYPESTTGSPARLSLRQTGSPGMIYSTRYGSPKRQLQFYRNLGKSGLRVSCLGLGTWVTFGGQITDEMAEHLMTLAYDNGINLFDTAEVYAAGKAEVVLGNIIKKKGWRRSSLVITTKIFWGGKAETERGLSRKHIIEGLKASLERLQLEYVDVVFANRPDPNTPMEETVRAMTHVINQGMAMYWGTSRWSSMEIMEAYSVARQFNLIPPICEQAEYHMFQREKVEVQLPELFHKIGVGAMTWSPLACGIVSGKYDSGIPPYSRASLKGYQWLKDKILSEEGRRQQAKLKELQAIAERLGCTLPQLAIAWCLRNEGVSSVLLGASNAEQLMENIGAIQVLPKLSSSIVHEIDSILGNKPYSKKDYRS
# [5] = target: Voltage-gated potassium channel subunit beta-2 (Rattus norvegicus) (UniProt P62483); assay: enhancers of rat Kvbeta2 NADPH turnover – biochemical, NADPH fluorescence, primary screen (AID 623); conditions: Recombinant KvBeta, NADPH fluorescence decrease slope, 10 min; at 10 µM; stronger effect = lower value;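 also: fluorescence intensity change per second fitted from 20 to 320 s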
# [6] = target: Alpha-2C adrenergic receptor (Homo sapiens) (UniProt P18825); assay: compounds altering alpha2C-coupled GIRK flux – cell-based, HEK293 alpha2C/GIRK1/2, thallium flux, primary screen (AID 624;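 active = fluorescence slope after compound addition differing from the mean of all screened samples at 99.7% confidence, in either direction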;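 also: slope of fluorescence ratio to pre-addition baseline per second over 15 to 24 s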); conditions: thallium flux BTC fluorescence, at 10 µM, actives lie on both sides
# Alpha-2C adrenergic receptor (Homo sapiens), sequence (P18825 whole entry, looked up): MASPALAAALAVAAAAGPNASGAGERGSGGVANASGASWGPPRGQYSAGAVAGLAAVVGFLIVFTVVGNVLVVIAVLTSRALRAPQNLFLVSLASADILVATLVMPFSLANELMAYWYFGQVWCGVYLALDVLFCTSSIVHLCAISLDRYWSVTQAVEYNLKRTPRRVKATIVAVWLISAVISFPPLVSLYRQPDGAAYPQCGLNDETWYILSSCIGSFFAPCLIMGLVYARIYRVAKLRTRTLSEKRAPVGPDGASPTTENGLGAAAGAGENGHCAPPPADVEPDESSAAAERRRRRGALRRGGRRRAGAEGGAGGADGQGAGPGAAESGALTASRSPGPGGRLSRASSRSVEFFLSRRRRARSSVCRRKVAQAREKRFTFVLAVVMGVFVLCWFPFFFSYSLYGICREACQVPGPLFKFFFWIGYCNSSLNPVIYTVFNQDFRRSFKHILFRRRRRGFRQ
# [7] = blockers of RIG-like receptor reporter activation – cell-based, Sendai virus stimulus, luciferase, 10K MLSCN set, TLR/RLR signaling modifier project, primary screen (AID 602276;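 active = inhibition at or above 50% at 10 µM; inactive = inhibition below 50%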;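 also: firefly luciferase from ISG56 promoter only with Renilla not read in this screen; 0% = Sendai virus plus DMSO and 100% = medium plus DMSO without virus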); conditions: HEK293 RL24 IRF3 luciferase reporter, at 10 µM, stronger effect = higher value
# [8] = TLR3 IRF3 reporter activation blockers – cell-based, poly I:C stimulus, luciferase, 10K MLSCN set, primary screen (AID 602277;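 active = inhibition of the reporter signal at or above 50%; inactive = inhibition below 50%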); conditions: HEK293-TLR3 RL24 IRF3 luciferase reporter, at 10 µM, stronger effect = higher value
Structure (SMILES),cell count [1],inhibition [1],inhibition of aggregation [2],nuclei count [2],inhibition [3],nuclei count [3],fluorescence slope [4],NADPH fluorescence slope [5],slope [6],inhibition [7],inhibition [8]
CCOCCn1c(CN2CCN(CC)CC2)nc2c1c(=O)n(C)c(=O)n2C,638,2.9% (inactive),12.8% (inactive),92.7%,-15.7% (inactive),110%,-0.568 (inactive),-2.7e-05 (inactive),0.0075 (inactive),4.19% (inactive),33.7% (inactive)
CCSc1oc(-c2cccs2)nc1S(=O)(=O)c1ccccc1,690,-6.7% (inactive),-10.8% (inactive),101%,-16.9% (inactive),104%,-0.56 (inactive),-3.1e-05 (inactive),0.00698 (inactive),14.5% (inactive),34% (inactive)
CCOC(=O)c1ccc(NC(=O)CCc2nc(-c3cccc(C)c3)no2)cc1,387,12.6% (inactive),-10.1% (inactive),102%,-1% (inactive),100%,-0.565 (inactive),-6.8e-05 (inactive),0.00651 (inactive),-14.6% (inactive),-24% (inactive)
CCN1CCN(C(=O)c2oc(=O)c3ccccc3c2-c2ccc(C)cc2)CC1,805,-15.2% (inactive),8.7% (inactive),94.3%,-58.3% (inactive),121%,-0.49 (inactive),-4.9e-05 (inactive),0.00617 (inactive),10.4% (inactive),27.7% (inactive)
CCOc1ccccc1-n1c(SCC(=O)NC2CCCC2)nnc1-c1ccoc1C,588,-9.5% (inactive),35.7% (inactive),77.1%,83.6% (inactive),62.7%,-0.543 (inactive),1.9e-05 (inactive),0.00524 (inactive),1.09% (inactive),11.6% (inactive)
Cn1nnnc1SCC(=O)Nc1ccccc1-c1ccccc1,484,-8.7% (inactive),14.7% (inactive),87.9%,-80.2% (inactive),114%,-0.302 (inactive),-1.3e-05 (inactive),0.00645 (inactive),6.85% (inactive),-4.74% (inactive)
CC1(C)CC(=O)C2=C(C1)OC(=O)C2(NC(=O)c1cccs1)C(F)(F)F (centres undefined),607,-8.2% (inactive),5.3% (inactive),104%,-9.5% (inactive),85.7%,-0.598 (inactive),-4.5e-05 (inactive),0.00633 (inactive),1.37% (inactive),15.7% (inactive)
Cc1cc(NS(=O)(=O)c2ccc(NC(=O)COc3ccccc3C(C)C)cc2)no1,579,-12.7% (inactive),17.6% (inactive),72.3%,-2.6% (inactive),116%,-0.555 (inactive),-3.3e-05 (inactive),0.00559 (inactive),14.6% (inactive),39.1% (inactive)
CCOC(=O)N1CCN(C(=O)c2ccc3c(SCC(=O)O)c4c(nc3c2)CCCC4)CC1,819,-5.2% (inactive),14.8% (inactive),100%,-74.3% (inactive),137%,-0.542 (inactive),7.3e-06 (inactive),0.00656 (inactive),9.84% (inactive),21.6% (inactive)
COc1ccc(C2C(C(=O)NCCN3CCOCC3)c3ccccc3C(=O)N2C2CCCCC2)cc1 (centres undefined),334,10.1% (inactive),12.7% (inactive),111%,-93.5% (inactive),111%,-0.611 (inactive),-2.8e-05 (inactive),0.00399 (inactive),30.2% (inactive),26% (inactive)
CCOC(=O)c1ccc2[nH]c(C)c(CN3CCN(C)CC3)c(=O)c2c1,332,6.1% (inactive),11.1% (inactive),89.7%,20.8% (inactive),112%,-0.471 (inactive),-4e-05 (inactive),0.00513 (inactive),-4.42% (inactive),21.9% (inactive)
CCOC(=O)c1ccc(Oc2cc(C)nc(SC)n2)cc1,484,10.1% (inactive),13.3% (inactive),117%,-192% (inactive),134%,-0.47 (inactive),-9.6e-06 (inactive),0.00614 (inactive),15.8% (inactive),19.9% (inactive)
Cc1cc(C)c2c(CC(=O)NCc3ccco3)coc2c1,262,5.7% (inactive),23.9% (inactive),74.9%,34.3% (inactive),60.6%,-0.324 (inactive),4e-05 (inactive),0.00608 (inactive),10.9% (inactive),21.2% (inactive)
Cc1ccc2cc3cc(C(=O)N4CC(C)CC(C)C4)oc3nc2c1 (centres undefined),654,-3.9% (inactive),14.3% (inactive),86.4%,-77% (inactive),110%,-0.597 (inactive),7.7e-06 (inactive),0.00635 (inactive),2.56% (inactive),-64.4% (inactive)
